A selection: hits, their analogues and other compounds. The true share with any hit is near 2.8%.
WRN helicase inh = qHTS for Inhibitors of WRN Helicase; WRN helicase unwinding, fluorescent forked duplex, kinetic; Potency, µM (titrated, usually from 114 µM), inactives show top-dose activity change, negative = inhibition, most hits filed as inhibitors; hit rate 0.46% among 360,000; AID 651768, 2012; further: potency means the concentration at half of the fitted maximal effect; on the % scale 0 is the no-effect control and ±100 the full control effect; nearly all actives have a fitted effect of over 55% in size
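WRN at 20 nM final preincubated with compound 15 min at room temperature; reaction started with 100 nM fluorophore/quencher forked duplex oligonucleotide and 2 mM ATP final. Unwinding followed kinetically by red fluorescence (ex 525, em 598 nm).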
POLK inh = qHTS for Inhibitors of Polymerase Kappa | DNA polymerase kappa (Homo sapiens), Q9UBT6 | Potency, µM (titrated, usually from 107 µM), without a hit: at the highest dose activity, negative = inhibition, actives largely listed as inhibitors | hit rate 0.53% among 400,000 | AID 588579, 2011 | purified Pol kappa, fluorescent DNA synthesis assay, 10 min; further: potency means the concentration at half of the fitted maximal effect; on the % scale 0 is the no-effect control and ±100 the full control effect
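Enzyme at 10 nM met test compounds for 15 min at room temperature. Substrate addition (50 nM final) began the reaction, which was monitored by fluorescence at 0 and 10 min.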
PI5P4Ka inh = qHTS for Inhibitors of phosphatidylinositol 5-phosphate 4-kinase (PI5P4K). Phosphatidylinositol 5-phosphate 4-kinase type-2 alpha (Homo sapiens), P48426. PI5P4Kalpha enzyme, ADP-Glo luminescence, 60 min; hits give low values. max response, %. hit rate 1.2% among 330,000; active means max response of -50% or lower; inconclusive means between -30% and -50%; inactive means -30% or higher; further: value at the top dose of about 77 µM; on the % scale 0 is the no-effect control and ±100 the full control effect
Target sequence (P48426 whole entry, looked up): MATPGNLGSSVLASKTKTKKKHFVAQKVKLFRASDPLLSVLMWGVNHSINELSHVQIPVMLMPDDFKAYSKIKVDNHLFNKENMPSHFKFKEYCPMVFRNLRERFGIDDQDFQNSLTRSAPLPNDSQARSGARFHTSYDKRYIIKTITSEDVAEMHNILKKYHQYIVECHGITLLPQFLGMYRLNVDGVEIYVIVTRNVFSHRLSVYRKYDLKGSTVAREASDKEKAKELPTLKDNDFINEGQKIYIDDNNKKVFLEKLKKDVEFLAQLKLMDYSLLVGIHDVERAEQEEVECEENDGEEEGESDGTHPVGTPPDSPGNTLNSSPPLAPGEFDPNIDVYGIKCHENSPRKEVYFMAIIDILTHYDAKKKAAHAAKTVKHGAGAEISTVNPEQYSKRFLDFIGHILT
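Reactions run in 0.038 M HEPES pH 7.4, 0.28 mM EGTA, 0.1% CHAPS and 5% DMSO, with PI5P4Kalpha, substrate, compound and 5 microM ATP final, one hour at room temperature. Readout is ADP-Glo luminescence.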
Pol eta inh = qHTS for Inhibitors of Polymerase Eta | recombinant Pol eta, fluorescent DNA replication assay | hit rate 1.2% among 390,000 | Potency, µM (titrated, usually from 114 µM), for the others: top-dose activity change, negative = inhibition, actives largely listed as inhibitors | AID 588591, 2011; further: potency means the concentration at half of the fitted maximal effect; on the % scale 0 is the no-effect control and ±100 the full control effect
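Pol eta (10 nM) was preincubated with compounds for 15 min at room temperature, after which fluorescent replication substrate (50 nM final) was added to start the reaction. Fluorescence was read kinetically at 0 and 10 min.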
POLB inh = qHTS Assay for Inhibitors of DNA Polymerase Beta; P06746; Pol beta primer extension/strand displacement, fluorescence kinetic; Potency, µM (highest dose often 114 µM), without a hit: at the highest dose activity change, negative = inhibition, most hits filed as inhibitors; hit rate 1.3% among 340,000; further: potency means the concentration at half of the fitted maximal effect; on the % scale 0 is the no-effect control and ±100 the full control effect
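Curves were derived by four-parameter Hill fits of normalized qHTS data. The kinetic fluorescent primer-extension read was taken at 0 and 10 min after 50 nM substrate, following a 15 min room-temperature preincubation of 10 nM enzyme with compounds.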
POLI inh = qHTS for Inhibitors of Polymerase Iota. DNA polymerase iota (Homo sapiens), Q9UNA4. Pol iota fluorescent replication assay, 10 min. Potency, µM (series often up to 115 µM), for the others: top-dose activity, negative = inhibition, most hits filed as inhibitors. hit rate 1% among 390,000; further: potency means the concentration at half of the fitted maximal effect
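Fluorescent replication assay read twice, at 0 min and 10 min after adding 50 nM (final) substrate. Enzyme (10 nM) and compounds were first incubated 15 min at room temperature; enzyme-free buffer wells were negative controls.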
Numbers without * were called inactive; ? = inconclusive; . = no result given; [ ] = another dose, or the depositor's remark. Unless noted, the call rests on the fitted dose curve; in most records, active means well fitted curve in the direction sought with a large enough effect; inconclusive means small, poorly fitted or top-dose-only effect, or another doubt; inactive means no such curve, though single readings can be large; an effect the other way counts as inactive or inconclusive.

SMILES	WRN helicase inh	POLK inh	PI5P4Ka inh	Pol eta inh	POLB inh	POLI inh
Cc1noc(C)c1CSc1nc2ccccc2nc1NS(=O)(=O)c1ccc(Cl)cc1	-24%	-9%	-12	79µM*	3%	?
C=CCOc1ccc(/C=C2\SC(=S)N(NS(=O)(=O)c3ccccc3)C2=O)cc1	-5%[11.6 µM]	-18%	-56*	25µM*	?	?
NC(CSC(c1ccccc1)(c1ccccc1)c1ccccc1)C(=O)O (stereo not drawn)	-15%	-19%	-22	?	.	?
CN(C)c1ccc(/C=C2\C(=N)N3N=C(CC(=O)N4CCCC4)SC3=NC2=O)cc1Br	-9%	?	4	-5%	-19%	79µM*
CCC(=O)O[C@H]1C(O[C@@H]2C(C)[C@H](O[C@H]3C[C@@](C)(OC)C(O)C(C)O3)C(C)C(=O)OC(CC)[C@@](C)(O)C(O)[C@H](C)C(=O)C(C)C[C@]2(C)O)OC(C)CC1N(C)C (stereo partly drawn)	.	32µM*	.	.	.	.
CCN(CC)C(=O)/C(C#N)=C/c1cc(O)c(O)c([N+](=O)[O-])c1	.	6.7µM*	.	.	.	.
COc1cccc(/C=N/Nc2ccc(S(=O)(=O)O)cc2)c1O	-8%	-4%	.	-11%	13µM*	21%
O=C(Cc1coc2cc3c(cc12)CCC3)OCc1cc(=O)n2c(n1)sc1ccccc12	-20%[57.1 µM]	89µM*	?	10µM*	10µM*	?
O=C(CN1C(=O)S/C(=C\c2ccccc2)C1=O)Nc1cc([N+](=O)[O-])ccc1O	-1%[11.6 µM]	0%	-19	79µM*	-1%	-21%
Clc1nssc1=Nc1nncs1	-9%	-1%	-55*	15%	.	?
Cc1cc(/C=C2\C(=N)N3N=C(S(C)(=O)=O)SC3=NC2=O)c(C)n1Cc1ccccc1	?	-8%	-22	35µM*	?	?
O=C(NCCn1cc(SCc2ccccc2Cl)c2ccccc21)c1cccs1	.	2%	.	-17%	4%	0%
C=CCn1c(O)c(CN2CCCCC2)c(C)c(C#N)c1=O	-4%	-10%	-5	-20%	10%	28µM*
COc1ccc(C(=O)Nc2ccncc2)cc1OC	18%	-5%[60.1 µM]	.	-8%	27%	?
Cc1ccc(CCC(=O)Nc2ccc(S(N)(=O)=O)cc2)o1	-16%[57.1 µM]	-27%	-19	14µM*	-20%	-16%
COc1ccc(C(=O)N2CCC2(C)C(=O)O)cc1C(F)(F)F (stereo not drawn)	2%	.	-7	.	.	.
N#C/C(=C\c1ccc(O)c([N+](=O)[O-])c1)C(=O)NCc1ccccc1	-25%	-5%	-50*	-6%	3%	?
CC(=O)C1=C(O)C(=O)N(Cc2ccco2)C1c1ccccc1 (stereo not drawn)	-9%[57.1 µM]	-5%	.	-1%	9%	-8%
CCOC(=O)C1=C(COC(=O)COc2ccccc2C(C)C)NC(=O)NC1C (stereo not drawn)	-2%	-8%	1	-14%	.	9%
CCc1ccc2c(CN3CCN(S(=O)(=O)c4ccc5c(c4)OCCO5)CC3)cc(=O)oc2c1	5%	-5%	.	-16%	0%	1%
Cc1ccc2nc(/C(C#N)=C/c3ccc(O)c(O)c3)[nH]c2c1	45µM*	?	-69*	?	?	?
COc1cccc(/C(O)=C/c2nc3ccc(C(=O)NCCc4ccc(Cl)cc4)cc3[nH]c2=O)c1	3%	-16%	-93*	-8%	0%	-3%
N#Cc1ccccc1COC(=O)CCCC1=NS(=O)(=O)c2ccccc2N1	0%	1%	1	4%	26%	28%
Cn1c(NCCO)nc2c1c(=O)n(Cc1cccc(F)c1)c(=O)n2C	.	-7%	.	-26%	10%	-11%
CCC(=O)N1CCc2cc(Br)cc(S(=O)(=O)N3CCCC(C(=O)NCc4ccccc4)C3)c21 (stereo not drawn)	.	-12%	.	-7%	3%	79µM*
SMILES	WRN helicase inh	POLK inh	PI5P4Ka inh	Pol eta inh	POLB inh	POLI inh
Cc1ccc(CCNC(=O)c2cc3cc4cc(C)ccc4nc3s2)cc1	.	3%[60.1 µM]	.	-10%	?	30%
CCc1ccc(OC(=O)/C=C/c2ccco2)cc1	-9%	?	-1	-6%	35µM*	?
O=C(CCC1CCCC1)NNC(=O)c1ccccc1O	2%	-19%	-1	-21%	.	6%
CCN(CC)S(=O)(=O)c1cccc2cc(C(=O)O)c(O)cc12	-3%	2%	-67*	-6%	39%	?
COc1ccc(-n2nc3ccc(NC(=O)c4cc5ccccc5o4)cc3n2)cc1Cl	.	-20%	.	-11%	-2%	52%
COc1ccc(C(=O)Nc2nc3ccccc3s2)c(OC)c1	50µM*	-11%	?	-6%	-11%	14%
CCCCN(C(=O)CNC(=O)c1ccco1)C(C(=O)NC1CCCCC1)c1cccnc1 (stereo not drawn)	0%	3%	1	-21%	81%	-3%
CCCn1c(SCC(=O)NNC(=O)c2ccc(OC)cc2)nnc1C(C)C	-2%	-12%	-6	-8%	-11%	100%
Cc1c(N=Cc2cc3c(cc2[N+](=O)[O-])OCO3)cccc1[N+](=O)[O-]	1%[11.6 µM]	45µM*	-24	?	.	7.9µM*
CCOC(=O)C1CCCN(C2=NC(=O)/C(=C/c3ccc(OC)cc3)S2)C1 (stereo not drawn)	-11%	-4%	1	-9%	0%	-15%
COc1ccc(C(=O)CSc2nnc(-c3ccco3)c(-c3ccco3)n2)cc1	?	-75%	-57*	13µM*	13µM*	?
COc1ccc(S(=O)(=O)NCc2csc(C)n2)cc1OC	-6%	2%	4	-10%	36%	15%
CCc1ccc(NC2=CC(=O)C(=O)c3ccccc32)cc1	-31%	-16%	-10	50µM*	.	?
CSCC[C@H](NC(=O)[C@@H]1CCCN1C(=O)CNC(=O)[C@H](CCCCN)NC(=O)[C@H](Cc1cnc[nH]1)NC(=O)[C@H](CO)NC(=O)[C@H](CC(C)C)NC(=O)[C@H](CCCN=C(N)N)NC(=O)[C@@H]1CCCN1C(=O)[C@H](CCCN=C(N)N)NC(=O)[C@@H]1CCC(=O)N1)C(=O)N1CCC[C@H]1C(=O)N[C@@H](Cc1ccccc1)C(=O)O	.	14%[60.1 µM]	.	.	.	.
Cc1ccc(C(=O)COC(=O)COc2ccccc2[N+](=O)[O-])s1	-4%	-16%	-29	?	.	-7%
COc1cc(/C=N/NC(=O)c2ccc(=O)[nH]n2)ccc1O	-21%	?	-4	?	20µM*	100µM*
O=C(NCc1ccco1)c1ccc(S(=O)(=O)N2CCCCC2)cc1	-10%	-7%	-2	-4%	3%	-12%
Nc1ccc(Nc2nc3ccccc3[nH]2)cc1	8%	-4%	-52*	-17%	13%	70%
COC(=O)c1ccc(COc2ccc(/C=C(\C#N)c3nc4ccccc4[nH]3)cc2OC)o1	?	-18%	-4	?	8.9µM*	24%
COc1ccc(N(CC(=O)Nc2cc(Cl)ccc2C)S(=O)(=O)c2c(C)n[nH]c2C)cc1	-7%	12%	-2	-16%	8%	-1%

Source: PubChem (National Center for Advancing Translational Sciences (NCATS))
